Shown are actives, neighbours in structure and some others; about 0.71% of the full set was active somewhere.
Cathepsin G inh: blocks human cathepsin G enzyme activity; P08311; purified enzyme, AMC-tetrapeptide fluorescence, pooled mixtures; inhibition, % at 5 µM (by protocol); 0.2% of 62,000 active; AID 581;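 active = inhibition above 20% in each of the two mixture wells holding the compound; inactive = inhibition of 20% or less in either well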;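 also: 0% = enzyme control without mixture and 100% = blank lacking enzyme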
mHtt clearance: mutant huntingtin protein clearance. AID 853. HeLa Exon1htt(103Q)mCFP, aggregate imaging; zero = plate's median compound well. inhibition, % at 1.5 µM. 0.42% of 47,000 active;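 active = inhibition of aggregate fluorescence above about 70%, also judged a hit by eye on the cell image, limit read from the data, passing the limit was not always enough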;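 also: cells exposed to compound for three days before fixation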
FXIa inh mix: blocks human factor XIa in pooled compound mixtures. P03951. purified FXIa, fluorogenic substrate. inhibition, % at 5 µM. 0.19% of 62,000 active;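 also: each value is inhibition by a whole ten-compound pool holding the compound; 0% = enzyme with no mixture and 100% = wells lacking enzyme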
Target sequence (P03951 19-387 limits assumed): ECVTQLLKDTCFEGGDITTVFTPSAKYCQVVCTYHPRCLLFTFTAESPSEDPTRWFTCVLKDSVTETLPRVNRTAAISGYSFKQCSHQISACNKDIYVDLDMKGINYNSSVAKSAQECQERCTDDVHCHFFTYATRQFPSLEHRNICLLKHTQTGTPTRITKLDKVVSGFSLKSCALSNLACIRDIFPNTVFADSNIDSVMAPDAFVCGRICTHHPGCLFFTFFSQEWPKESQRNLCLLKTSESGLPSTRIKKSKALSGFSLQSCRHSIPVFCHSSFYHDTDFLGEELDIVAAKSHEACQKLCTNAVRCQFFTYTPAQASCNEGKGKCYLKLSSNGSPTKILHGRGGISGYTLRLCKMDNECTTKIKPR
Target sequence (P03951 388-625 limits assumed): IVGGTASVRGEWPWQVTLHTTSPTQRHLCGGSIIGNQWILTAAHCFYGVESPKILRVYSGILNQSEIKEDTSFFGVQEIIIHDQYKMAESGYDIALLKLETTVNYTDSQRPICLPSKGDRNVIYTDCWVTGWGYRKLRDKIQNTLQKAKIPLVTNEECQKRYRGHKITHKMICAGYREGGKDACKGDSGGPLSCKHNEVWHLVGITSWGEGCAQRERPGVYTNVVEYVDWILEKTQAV
FXIIa mix inh: inhibitors of human coagulation factor XIIa, pooled mixtures. P00748. purified FXIIa, fluorogenic substrate. inhibition, % at 5 µM. 0.2% of 62,000 active. AID 684;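 also: 0% = enzyme without compound and 100% = no enzyme blank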
C1s block: human complement C1s inhibition | purified C1s, fluorogenic AMC substrate, pooled mixtures | mean inhibition % of two 10-compound mixtures (stronger effect = higher value), % at 5 µM (by protocol) | 0.16% of 62,000 active | AID 538;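 active = inhibition above 20% in each of the two 10-compound mixture wells holding the compound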;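 also: 0% = enzyme wells lacking compound mixture and 100% = no-enzyme blank wells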
The depositor's hits bear a star; nt = not tested or not shown. Rule as the data show it, unless noted: active = inhibition above about 20% (passing the limit was not always enough); inactive = the rest.

SMILES | Cathepsin G inh | mHtt clearance | FXIa inh mix | FXIIa mix inh | C1s block
Cc1ccccc1NS(=O)(=O)c1ccc(F)cc1 | 10 | nt | 1 | -12 | 4
CCn1cc(C2=NOC(C(=O)Nc3c(C)nn(Cc4ccc(F)cc4)c3C)C2)c(C)n1 (configuration not stated) | 13 | nt | 22* | 3 | 17
CC1Cc2cc(/C(O)=C3\C(=O)C(=O)N(CCN(C)C)C3c3ccccc3F)ccc2O1 (configuration not stated) | 9 | 80* | 5 | -17 | -2
CC12CCC(C(=O)NCc3ccc4c(c3)OCO4)(OC1=O)C2(C)C (configuration not stated) | -4 | 71* | 8 | -18 | 5
COC(=O)c1cc(Nc2ncnc3c2cnn3-c2ccccc2)cc(C(=O)OC)c1 | 1 | nt | 1 | -27 | -29
CCC(C)NC(=O)CNC(=O)Cn1c(C)cc2ccccc2c1=O (configuration not stated) | 9 | nt | 0 | -3 | 2
Cc1ccc(CS(=O)(=O)CCC(=O)NCCN2CCCC2)cc1 | 10 | 44 | 8 | 10 | 16
Cc1c(NC(=O)c2noc3c2CCc2ccccc2-3)c(=O)n(-c2ccccc2)n1C | 41 | 23 | 14 | -2 | 6
CCN(c1cccc(C)c1)S(=O)(=O)c1cnc[nH]1 | nt | -42 | nt | nt | nt
COc1ccccc1NC(=O)CSc1nnnn1-c1ccc(C)cc1 | nt | 74* | nt | nt | nt
Cc1ccc(SCC(=O)NCc2ccco2)cc1 | 5 | 38 | -3 | 2 | 14
O=C(O)c1cccc(NS(=O)(=O)c2ccc3nnn(O)c3c2)c1 | 1 | -27 | 5 | 37* | -12
CC(C)=CCSc1nnc([C@@H](NC(=O)OC(C)(C)C)C(C)C)o1 | 1 | nt | 1 | 2 | -9
CCOC(=O)N1CCN(C(=O)CN(c2cccc(C)c2)S(=O)(=O)c2ccc(C)cc2)CC1 | 10 | nt | 7 | 9 | 58*
COc1ccc(C2OC(=O)CC2C(=O)N2CCN(c3cc(Cl)ccc3C)CC2)cc1OC (configuration not stated) | 1 | nt | 4 | 7 | -2
CN(CC(=O)NCc1cccs1)S(=O)(=O)c1cccc2nsnc12 | 10 | -18 | 6 | 0 | 17
CC1CCN(c2nc(-c3ccccc3)cc(C(F)(F)F)n2)CC1 | 10 | nt | 1 | 4 | 39
O=C(Oc1ccc2c(c1)OCC2=O)c1ccccc1 | 12 | -27 | 4 | 6 | 43*
Cc1cccc(-n2nnc(C(=O)Nc3ccc(F)cc3)c2N)c1 | 51* | 25 | 10 | 5 | 25
COc1ccc2c(C)cc(N3CCOCC3)nc2c1 | nt | 73* | nt | nt | nt
CCC(=O)Oc1ccc(-c2nc(-c3cccnc3)no2)cc1 | nt | 7 | nt | nt | nt
Cc1ccc(C(=O)n2cnnc2N)cc1 | nt | 0 | nt | nt | nt
Clc1cccc(Cl)c1COc1ccccn1 | -6 | -29 | 3 | 30* | -4
O=C(Nc1ccc2oc(=O)ccc2c1)c1cccnc1 | 16 | nt | 16 | -1 | 23*
CCOC(=O)N=S(=O)(Oc1ccc([N+](=O)[O-])cc1)c1ccc(Cl)cc1 (configuration not stated) | nt | 10 | nt | nt | nt
SMILES | Cathepsin G inh | mHtt clearance | FXIa inh mix | FXIIa mix inh | C1s block
C=CCn1c(N(C)C)nc2c1c(=O)[nH]c(=O)n2C | 10 | nt | 7 | 7 | 8
Cc1ccc(NC(=O)Cn2nnc(C(=O)NCc3ccco3)c2N)cc1 | nt | 71* | nt | nt | nt
Cc1ccc(CCNC(=O)C2CCCN(S(=O)(=O)c3cnc[nH]3)C2)cc1 (configuration not stated) | 4 | 70* | 6 | 2 | 7
CC(=O)NCC(=O)OCN1C(=O)c2ccccc2C1=O | nt | 69 | nt | nt | nt
Cc1ccc(C(=O)CC2(O)C(=O)N(CN3CCOCC3)c3ccccc32)cc1 (configuration not stated) | 9 | nt | 9 | 73* | 10
COCCn1c(=S)[nH]c2ncccc2c1=O | 50 | -35 | 38* | 8 | -9
COc1ccc2c(CC(=O)OCC(=O)c3ccc(F)cc3)coc2c1 | 0 | nt | -1 | 1 | -25
CC(=O)Nc1ccc(NC(C)=O)s1 | 11 | nt | 7 | 8 | 56*
COc1ccc(-c2c(=O)n(OCc3ccccn3)c3ccccc3[n+]2[O-])cc1OC | 2 | nt | 3 | 1 | 7
COc1ccc(S(=O)(=O)n2nc(-c3cc(OC)c(OC)c(OC)c3)cc2N)cc1OC | 1 | nt | 6 | 21* | 5
CCN1C(=O)c2ccc(-c3nc4ccccc4c(=O)o3)cc2C1=O | 39* | nt | 12 | -5 | 12
Cc1cc2ncn(S(=O)(=O)N3CCOCC3)c2cc1C | 8 | 70* | 2 | -19 | 9
CCCc1cc(C(=O)Nc2sc3c(c2C#N)CCC3)no1 | -7 | 82* | 1 | 8 | -19
CC[C@@H](C)[C@H](NC(=O)OC(C)(C)C)c1nnc(S(=O)(=O)Cc2cc(C)ccc2C)o1 | 27* | nt | 18 | 2 | 4
O=C(CCC1CCCC1)N1CCN(C(=O)c2ccco2)CC1 | 11 | 72* | 4 | 1 | 15
Cc1nnc(SCCn2c(N3CCN(c4ccccc4)CC3)nc3c2c(=O)n(C)c(=O)n3C)s1 | -3 | nt | 2 | 13 | -4
CCOC(=O)N1CCN(C(=O)CC(=O)Nc2ccc3nc4n(c(=O)c3c2)CCCCC4)CC1 | 1 | nt | 8 | 47* | -10
Cc1cc(C)nc(N2CCCC(C(=O)NCCc3ccc(F)cc3)C2)n1 (configuration not stated) | 17 | nt | 9 | 4 | 19
Cc1ccc(CCP(=O)(O)CN2CCCCC2)cn1 | 12 | nt | 9 | 4 | 4
CCOC(=O)c1cc2sccc2n1CC(=O)N1CCCC1 | -2 | nt | 1 | 1 | -7
COc1cccc(Oc2cncnc2-c2ccc(OC)cc2O)c1 | 7 | 73* | 1 | 8 | 3
N=c1oc2ccccc2cc1-c1nc2ccccc2c(=O)[nH]1 | -4 | nt | 4 | 35* | -12
c1ccc(N=P(c2nc3ccccc3o2)(N2CCOCC2)N2CCOCC2)cc1 | 6 | 25 | 9 | 4 | -62
CCOC(=O)C1CCN(CCC(=O)Nc2ccccc2Cl)CC1 | nt | 6 | nt | nt | nt
COc1ccccc1Nc1nc(-c2cccs2)cs1 | 10 | 12 | 5 | 2 | 58*
COc1ccc(NC(=O)C2CC(=O)N(c3cc(C)ccc3C)C2)cc1 (configuration not stated) | 48 | -5 | 67* | 2 | -6
CN(C)S(=O)(=O)c1cccc(COC(=O)C2=COCCO2)c1 | 12 | -13 | 6 | 21* | 11
COc1ccccc1-c1cc(C(F)(F)F)nc(N2CCOCC2)n1 | 10 | 40 | 22* | 2 | 4
COC(=O)C1=C(C)N=C2SCCC(=O)N2C1c1ccc(C(=O)OC)cc1 (configuration not stated) | 6 | 33 | -6 | -1 | -3
O=S(=O)(Nc1ccc2nc(C(F)(F)F)[nH]c2c1)c1ccccc1 | 3 | -20 | -2 | 6 | -39

Screening data (PubChem BioAssay)
